The values below come from the supplement of paper PMC12340641.

Each structure is given as a SMILES string. Where a name gives a salt, the structure may show the parent alone.

The target of assay [1] is IKZF1 (dCK*-IKZF1 fusion in HEK293FT) (UniProt Q13422). Kind of assay: inhibition of IKZF1 HTRF signal (DMSO = 0%, pomalidomide 10 uM = 100%); higher = lower IKZF1 protein level. Conditions: compound concentration: 5 uM, overnight (~20 h). Summed up: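 After overnight treatment at 37 °C with 5 μM compound in single wells, HEK293FT cells (2000/well, 384-well) stably expressing an IKZF1 fusion were lysed for 30 min at room temperature. A commercial HTRF total-IKZF1 antibody kit was incubated with the lysate overnight, and the time-resolved FRET ratio at 665/620 nm was corrected for background. Data are given as percent inhibition of IKZF1 signal relative, on each plate, to vehicle and a reference degrader, set at 0% and 100% respectively.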
IKZF1 (dCK*-IKZF1 fusion in HEK293FT), sequence (Q13422 whole entry, looked up, the tested form may be a part): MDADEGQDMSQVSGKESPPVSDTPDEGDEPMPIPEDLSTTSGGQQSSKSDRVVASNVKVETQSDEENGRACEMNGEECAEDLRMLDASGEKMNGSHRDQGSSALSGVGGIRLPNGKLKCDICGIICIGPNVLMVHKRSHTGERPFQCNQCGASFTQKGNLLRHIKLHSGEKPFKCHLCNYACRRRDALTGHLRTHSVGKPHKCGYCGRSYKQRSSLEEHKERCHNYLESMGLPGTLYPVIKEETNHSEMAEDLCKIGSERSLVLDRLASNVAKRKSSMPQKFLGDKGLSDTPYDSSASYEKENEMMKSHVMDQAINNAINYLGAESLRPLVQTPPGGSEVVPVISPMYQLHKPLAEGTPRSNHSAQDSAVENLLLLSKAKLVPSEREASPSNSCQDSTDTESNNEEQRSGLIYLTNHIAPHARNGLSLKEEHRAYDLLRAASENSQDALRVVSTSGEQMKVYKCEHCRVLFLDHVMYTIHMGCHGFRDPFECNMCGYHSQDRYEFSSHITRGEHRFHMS
A general note: TR-FRET usually uses a lanthanide donor and a delayed reading to cut background.

In the next assay the test system is HEK293FT dCK*-only. Kind of assay: relative growth in counter assay (no AraC = 100%, AraC + DMSO = 0%); higher = more growth rescue independent of IKZF1. Conditions: compound concentration: 5 uM; AraC concentration: 0.3 uM; overnight pretreatment + 4 days AraC. Summed up:
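Counter assay in HEK293FT cells expressing dCK* alone (300/well, 384-well). Cells received 5 μM compound 2 h after seeding, then after overnight at 37 °C a nucleoside suicide substrate at 0.3 μM plus medium for 4 days. On day 5, Hoechst 33342-stained nuclei were counted by imaging. Relative growth was normalised per plate to wells without suicide substrate (100%) and substrate plus vehicle (0%).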

The next assay has as its system HEK293FT dCK*-IKZF1. Put plainly: relative growth recovery (pomalidomide 10 uM = 100%, DMSO = 0%); higher = more growth rescue (IKZF1 fusion degradation). Conditions: compound concentration: 5 uM; AraC concentration: 0.3 uM; overnight pretreatment + 4 days AraC. Put shortly: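 HEK293FT cells stably expressing a dCK*-IKZF1 fusion (300/well, 384-well) received 5 μM compound 2 h after seeding. After overnight at 37 °C they received a nucleoside suicide substrate at 0.3 μM plus medium for 4 days. On day 5, Hoechst 33342-stained nuclei were counted by whole-well imaging. Growth recovery was normalised per plate to a reference degrader (100%) and vehicle (0%); values are means of duplicates run on different days.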

In the case of `c1ccc(C(NCCNC(c2ccccc2)c2ccccc2)c2ccccc2)cc1`, the “inhibition of IKZF1 HTRF signal” value in assay [1] was -1.32%. Besides, the “relative growth in counter assay” value in the assay on HEK293FT dCK*-only came to 3.27%. The relative growth recovery in the assay on HEK293FT dCK*-IKZF1 is 3.32%.
For `CC(C)(C)CC(C)(C)c1ccc(O)c(Cc2ccc(Cl)cc2Cl)c1` the same measures were 115%, -6.45% and -7.76%.
On to `CC1(S(=O)(=O)[O-])CC(=O)c2ccccc2C1=O` (stereo not drawn) [menadione-bisulfite], for which, in assay [1], the “inhibition of IKZF1 HTRF signal” value stood at 9.55%. Also, the “relative growth in counter assay” value with HEK293FT dCK*-only was -12.2%. Further, the relative growth recovery with HEK293FT dCK*-IKZF1 is -7.9%.
For `Clc1ccc(COC(Cn2ccnc2)c2ccc(Cl)cc2Cl)cc1` (stereo not drawn) [Econazole Nitrate] the same measures were -40.1%, 3.6% and 4.02%.
`NC(=O)C(c1ccccc1)(c1ccc(F)cc1)c1ccc(F)cc1` [Senicapoc]: in assay [1], the “inhibition of IKZF1 HTRF signal” value is -28.5%. Besides, the “relative growth in counter assay” value in the assay on HEK293FT dCK*-only was found to be 2.14%. Moreover, in the assay on HEK293FT dCK*-IKZF1, the relative growth recovery was -0.855%.
For `O=C(NCc1ccc(OC(F)(F)F)cc1)C1c2ccccc2C(=O)N1C1CCOCC1` (stereo not drawn) the same measures were -25.8%, -2.6% and -1.02%.
Taken in the same sequence, the figures for `COc1ccc(-c2ccc3c(N4CCOCC4)nc(N4C[C@@H](C)O[C@@H](C)C4)nc3n2)cc1CO` were 14.5%, -14% and -6.47%.
Take `CN1CCN(C2=Nc3ccccc3Sc3ccc(Cl)cc32)CC1` [Clothiapine]: the “inhibition of IKZF1 HTRF signal” value in assay [1] was 23.7%. Also, the “relative growth in counter assay” value in the assay on HEK293FT dCK*-only is 0.53%. In the assay on HEK293FT dCK*-IKZF1, the relative growth recovery came out at 0.605%.
Taken in the same sequence, the figures for `COc1cc(N2CCN(CCOCCOCCNC(=O)CNc3cccc4c3C(=O)N(C3CCC(=O)NC3=O)C4=O)CC2)ccc1Nc1ncc(Cl)c(Nc2ccccc2S(=O)(=O)C(C)C)n1` (stereo not drawn) were 34.1%, -27.8% and -4.32%.
For `COc1cccc2c(O)c3c(O)c4c(c(O)c3c(O)c12)=C(O[C@H]1C[C@H](N)[C@@H](O)[C@H](C)O1)C[C@](O)(C(=O)CO)C=4` [Epirubicin HCl] the same measures were 24%, -34.6% and -13.6%.
Regarding `CCC(=N\O)/C(C)=C/c1ccc(F)cc1`, the “inhibition of IKZF1 HTRF signal” value in assay [1] is 12.6%. Further, in the assay on HEK293FT dCK*-only, the “relative growth in counter assay” value was -3.61%. In the assay with HEK293FT dCK*-IKZF1, the relative growth recovery was -0.58%.
Regarding `CC(=O)Nc1ncc([N+](=O)[O-])s1`, the “inhibition of IKZF1 HTRF signal” value in assay [1] is 6.78%. The “relative growth in counter assay” value with HEK293FT dCK*-only is 5.87%. Further, in the assay on HEK293FT dCK*-IKZF1, the relative growth recovery is -3.04%.
For the compound `Clc1ccc(C(Cn2ccnc2)OCc2c(Cl)cccc2Cl)c(Cl)c1` (stereo not drawn) [Isoconazole nitrate (Travogen)], the “inhibition of IKZF1 HTRF signal” value in assay [1] is -10.4%. In the assay with HEK293FT dCK*-only, the “relative growth in counter assay” value was determined as 0.7%. The relative growth recovery in the assay with HEK293FT dCK*-IKZF1 is -3.42%.
Taken in the same sequence, the figures for `NC(=O)N/N=C/c1ccc(Oc2ccc(F)cc2)cc1` were -35%, 2.45% and -1.07%.
Taken in the same sequence, the figures for `COc1cccc2c1C(=O)c1c(O)c3c(c(O)c1C2=O)C[C@@](O)(C(=O)CO)C[C@@H]3O[C@H]1C[C@H](N)[C@@H](O)[C@H](C)O1` [Epirubicin Hydrochloride] were 52.4%, -34.5% and -13.7%.
For `Cc1cc(Nc2ncc(Cl)c(Nc3ccccc3S(=O)(=O)C(C)C)n2)c(OC(C)C)cc1C1CCN(CC(=O)NCCNc2cccc3c2C(=O)N(C2CCC(=O)NC2=O)C3=O)CC1` (stereo not drawn) the same measures were 24.5%, 3.63% and 24.8%.
`NC(=O)N/N=C/c1ccc([N+](=O)[O-])o1`: in assay [1], the “inhibition of IKZF1 HTRF signal” value is -34.9%. The “relative growth in counter assay” value with HEK293FT dCK*-only was -3.72%. Besides, the relative growth recovery in the assay with HEK293FT dCK*-IKZF1 is -4.82%.
For `COc1ccc(NS(=O)(=O)c2ccc(N)cc2)nn1` the same measures were -33.3%, -4.98% and -1.8%.
For `Nc1cccc2c1C(=O)N(C1CCC(=O)NC1=O)C2=O` (stereo not drawn) [Pomalidomide] the same measures were 92.7%, 2.03% and 81.4%.
For `O=C1C=Cc2cc(Br)ccc2C1=O` [bonaphthone] the same measures were 23%, 1.29% and -2.85%.
In the case of `COC(=O)Nc1nc2ccc(Sc3ccccc3)cc2[nH]1`, in assay [1], the “inhibition of IKZF1 HTRF signal” value was -26.6%. The “relative growth in counter assay” value in the assay on HEK293FT dCK*-only was -32.4%. In the assay with HEK293FT dCK*-IKZF1, the relative growth recovery was -9.72%.
As to `O=C(Nc1ccc(F)cc1)N1CCc2ccccc2C1c1ccc(C(F)(F)F)cc1` (stereo not drawn), in assay [1], the “inhibition of IKZF1 HTRF signal” value is -25.5%. Besides, the “relative growth in counter assay” value in the assay with HEK293FT dCK*-only worked out at 4.9%. Further, in the assay with HEK293FT dCK*-IKZF1, the relative growth recovery was -0.27%.
Taken in the same sequence, the figures for `Cc1ccc(S(=O)(=O)NC(=O)NN2CCCCCC2)cc1` were -31.1%, 0.45% and -2.75%.
For `COC(=O)C1=C(C)NC(C)=C(C(=O)OC)C1c1ccccc1[N+](=O)[O-]` the same measures were -23.7%, -4.16% and -3.38%.
For `COc1cc([C@@H]2c3cc4c(cc3C(O[C@@H]3O[C@@H]5CO[C@@H](c6cccs6)OC5[C@H](O)[C@H]3O)C3COC(=O)[C@@H]32)OCO4)cc(OC)c1O` (stereo partly drawn) the same measures were 16.8%, -34.5% and -13.1%.
`NS(=O)(=O)Cc1noc2ccccc12` [zonisamide]: in assay [1], the “inhibition of IKZF1 HTRF signal” value was -28.2%. For the same compound, the “relative growth in counter assay” value in the assay on HEK293FT dCK*-only amounted to 2.4%. Further, the relative growth recovery in the assay with HEK293FT dCK*-IKZF1 was -2.26%.
With `CCSc1ccc2c(c1)N(CCCN1CCN(C)CC1)c1ccccc1S2` [thiethylperazine], the “inhibition of IKZF1 HTRF signal” value in assay [1] came to 24.1%. Besides, in the assay on HEK293FT dCK*-only, the “relative growth in counter assay” value is -4.22%. The relative growth recovery with HEK293FT dCK*-IKZF1 was determined as 1.55%.
Taken in the same sequence, the figures for `O=C(Nc1ccc(Cl)nc1)c1ccc(Cl)cc1` were -32.9%, 4.25% and 3.85%.
Taken in the same sequence, the figures for `O=C(Nc1ccc(S(=O)(=O)Nc2ccccc2Cl)c(Cl)c1)c1ccccn1` were 25.4%, 1.67% and -1.18%.
Taken in the same sequence, the figures for `Clc1ccc(COC(Cn2ccnc2)c2ccc(Cl)cc2Cl)cc1` (stereo not drawn) were -29.1%, 1.65% and 0.49%.
Regarding `Nc1ccc(-c2nc3ccc(-c4nc5ccc(N)cc5[nH]4)cc3[nH]2)cc1`, in assay [1], the “inhibition of IKZF1 HTRF signal” value is 1.33%. The “relative growth in counter assay” value in the assay with HEK293FT dCK*-only is -6.2%. For the same compound, in the assay with HEK293FT dCK*-IKZF1, the relative growth recovery is -2.58%.
